Experiments:
Assay in all cases: DAPPL (digital affinity profiling via proximity ligation, sequencing); 10 mM Tris-HCl pH 7.5, 50 mM NaCl, 1 mM DTT, 4% glycerol, room temperature, 30 min; GST-TFs on glutathione beads, 16-mer random dsDNA library, 0.1% formaldehyde crosslink after washing; high values mean tight binding
Details in all cases: protein: recombinant; tags: N-terminal GST; dsDNA, one strand shown
[1] = biological target: T1, FEV (Homo sapiens, UniProt Q99581 1-238)
T1 sequence: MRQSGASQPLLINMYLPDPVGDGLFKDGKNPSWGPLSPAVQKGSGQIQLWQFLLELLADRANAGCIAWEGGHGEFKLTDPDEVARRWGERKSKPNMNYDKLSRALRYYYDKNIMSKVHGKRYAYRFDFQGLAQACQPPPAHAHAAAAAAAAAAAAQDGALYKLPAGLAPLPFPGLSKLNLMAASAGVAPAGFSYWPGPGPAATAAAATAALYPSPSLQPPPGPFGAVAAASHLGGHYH
In short: (§1)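 After expression in yeast as GST fusions, human transcription factors were bound to glutathione beads, DNA-barcoded and mixed with a tag-only sample. The pools were incubated with 200 nmole of a 16-mer random double-stranded DNA library in Tris/NaCl/DTT/glycerol buffer (30 min, room temperature), washed and crosslinked with 0.1% formaldehyde. Proximity ligation with BsaI/T4 ligase ran for 1 h at 37 °C, before PCR amplification and sequencing on an Illumina NextSeq500. Binding signal is a hexamer's read frequency for a factor divided by its frequency for the tag-only sample.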

[2] = biological target: ETV5 (Homo sapiens, UniProt P41161 1-510)
ETV5, sequence (P41161 whole entry): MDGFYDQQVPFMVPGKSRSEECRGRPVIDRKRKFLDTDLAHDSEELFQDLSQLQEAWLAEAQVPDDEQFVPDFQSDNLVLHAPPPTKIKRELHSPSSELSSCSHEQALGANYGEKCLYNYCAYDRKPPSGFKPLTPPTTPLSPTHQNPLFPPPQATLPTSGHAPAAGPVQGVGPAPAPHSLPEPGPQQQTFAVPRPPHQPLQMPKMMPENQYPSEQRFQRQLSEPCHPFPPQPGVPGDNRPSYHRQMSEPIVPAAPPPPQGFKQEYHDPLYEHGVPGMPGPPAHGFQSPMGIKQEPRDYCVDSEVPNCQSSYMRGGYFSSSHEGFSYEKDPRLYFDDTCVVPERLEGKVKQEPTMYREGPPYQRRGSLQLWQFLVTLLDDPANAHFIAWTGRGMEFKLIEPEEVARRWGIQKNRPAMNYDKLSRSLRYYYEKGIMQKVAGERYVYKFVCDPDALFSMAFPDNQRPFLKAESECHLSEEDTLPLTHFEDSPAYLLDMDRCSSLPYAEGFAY
In short: as §1

[3] = biological target: T2, SPIC (Homo sapiens, UniProt Q8N5J4 1-248)
T2 sequence: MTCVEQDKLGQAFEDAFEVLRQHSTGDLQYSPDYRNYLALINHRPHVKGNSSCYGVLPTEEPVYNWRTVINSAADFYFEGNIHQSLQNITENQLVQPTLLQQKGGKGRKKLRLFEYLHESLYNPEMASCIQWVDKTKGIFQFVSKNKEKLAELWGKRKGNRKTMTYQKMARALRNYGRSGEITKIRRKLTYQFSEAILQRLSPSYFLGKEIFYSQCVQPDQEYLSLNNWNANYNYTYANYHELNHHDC
In short: as §1

[4] = biological target: ELF4 (Homo sapiens, UniProt Q99607 1-663)
ELF4, sequence (Q99607 whole entry): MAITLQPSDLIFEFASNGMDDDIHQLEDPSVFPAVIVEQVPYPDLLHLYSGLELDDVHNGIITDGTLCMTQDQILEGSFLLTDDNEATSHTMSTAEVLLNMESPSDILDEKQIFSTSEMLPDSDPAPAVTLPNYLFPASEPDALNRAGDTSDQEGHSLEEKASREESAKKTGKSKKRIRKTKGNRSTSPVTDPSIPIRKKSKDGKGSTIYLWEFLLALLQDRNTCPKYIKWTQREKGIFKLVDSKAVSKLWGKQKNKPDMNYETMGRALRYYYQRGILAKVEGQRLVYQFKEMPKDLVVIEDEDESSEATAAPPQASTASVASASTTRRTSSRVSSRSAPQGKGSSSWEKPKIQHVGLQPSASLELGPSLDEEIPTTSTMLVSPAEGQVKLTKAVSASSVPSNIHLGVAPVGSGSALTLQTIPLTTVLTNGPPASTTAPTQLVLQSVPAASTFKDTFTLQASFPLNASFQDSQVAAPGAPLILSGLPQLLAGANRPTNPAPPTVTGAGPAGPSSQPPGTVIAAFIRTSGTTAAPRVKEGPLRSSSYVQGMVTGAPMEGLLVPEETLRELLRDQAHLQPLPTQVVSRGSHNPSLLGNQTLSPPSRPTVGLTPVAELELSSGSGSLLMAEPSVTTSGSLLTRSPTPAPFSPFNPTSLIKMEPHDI
In short: as §1

[5] = biological target: T3, ELK4 (Homo sapiens, UniProt P28324-2 1-405)
T3 sequence: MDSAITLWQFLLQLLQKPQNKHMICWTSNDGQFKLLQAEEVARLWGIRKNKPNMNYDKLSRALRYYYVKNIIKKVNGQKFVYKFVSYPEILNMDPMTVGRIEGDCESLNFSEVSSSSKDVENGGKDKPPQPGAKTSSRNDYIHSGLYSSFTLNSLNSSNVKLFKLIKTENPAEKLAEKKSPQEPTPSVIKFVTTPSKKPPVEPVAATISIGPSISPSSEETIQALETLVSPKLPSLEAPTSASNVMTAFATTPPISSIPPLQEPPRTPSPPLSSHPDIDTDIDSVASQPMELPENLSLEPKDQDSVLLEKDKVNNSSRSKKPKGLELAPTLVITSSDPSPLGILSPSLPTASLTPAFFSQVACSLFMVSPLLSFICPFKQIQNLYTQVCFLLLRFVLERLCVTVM
In short: as §1

[6] = biological target: T4, ETV2 (Homo sapiens, UniProt O00321 1-342)
T4 sequence: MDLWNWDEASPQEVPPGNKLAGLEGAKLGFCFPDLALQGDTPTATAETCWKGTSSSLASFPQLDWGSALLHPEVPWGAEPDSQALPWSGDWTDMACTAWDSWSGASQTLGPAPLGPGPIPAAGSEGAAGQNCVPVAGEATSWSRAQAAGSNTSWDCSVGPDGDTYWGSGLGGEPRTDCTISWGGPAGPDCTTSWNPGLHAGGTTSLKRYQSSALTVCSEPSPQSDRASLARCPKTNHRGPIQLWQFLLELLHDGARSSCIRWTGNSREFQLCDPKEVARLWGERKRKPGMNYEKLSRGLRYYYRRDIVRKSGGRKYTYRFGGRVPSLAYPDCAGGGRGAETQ
In short: as §1

[7] = biological target: T5, ELF3 (Homo sapiens, UniProt P78545 1-371)
T5 sequence: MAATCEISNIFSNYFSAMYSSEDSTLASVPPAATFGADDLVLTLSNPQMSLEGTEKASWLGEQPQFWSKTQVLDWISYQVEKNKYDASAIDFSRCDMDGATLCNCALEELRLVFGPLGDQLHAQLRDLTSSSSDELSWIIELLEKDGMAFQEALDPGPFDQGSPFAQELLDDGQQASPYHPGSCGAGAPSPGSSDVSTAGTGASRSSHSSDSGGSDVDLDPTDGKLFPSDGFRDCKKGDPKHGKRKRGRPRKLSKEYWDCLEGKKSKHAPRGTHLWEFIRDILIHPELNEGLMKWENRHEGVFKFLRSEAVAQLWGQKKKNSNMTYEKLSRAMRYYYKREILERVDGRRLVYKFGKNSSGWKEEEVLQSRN
In short: as §1

[8] = biological target: ETV1 (Homo sapiens, UniProt P50549 1-477)
ETV1, sequence (P50549 whole entry): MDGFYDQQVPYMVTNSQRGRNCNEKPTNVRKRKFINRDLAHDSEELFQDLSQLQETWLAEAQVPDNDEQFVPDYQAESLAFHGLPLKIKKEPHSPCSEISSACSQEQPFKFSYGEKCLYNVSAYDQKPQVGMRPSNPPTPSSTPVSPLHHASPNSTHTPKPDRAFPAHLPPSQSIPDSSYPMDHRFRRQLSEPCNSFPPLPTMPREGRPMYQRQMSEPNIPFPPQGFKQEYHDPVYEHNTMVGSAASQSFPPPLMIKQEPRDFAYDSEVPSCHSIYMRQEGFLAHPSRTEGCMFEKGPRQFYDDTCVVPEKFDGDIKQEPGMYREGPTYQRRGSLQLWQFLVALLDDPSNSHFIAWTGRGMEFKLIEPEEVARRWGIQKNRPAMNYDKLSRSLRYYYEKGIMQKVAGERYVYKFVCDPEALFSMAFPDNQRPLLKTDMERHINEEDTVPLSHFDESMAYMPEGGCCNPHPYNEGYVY
In short: as §1

[9] = biological target: T6, ERF (Homo sapiens, UniProt P50548 1-548)
T6 sequence: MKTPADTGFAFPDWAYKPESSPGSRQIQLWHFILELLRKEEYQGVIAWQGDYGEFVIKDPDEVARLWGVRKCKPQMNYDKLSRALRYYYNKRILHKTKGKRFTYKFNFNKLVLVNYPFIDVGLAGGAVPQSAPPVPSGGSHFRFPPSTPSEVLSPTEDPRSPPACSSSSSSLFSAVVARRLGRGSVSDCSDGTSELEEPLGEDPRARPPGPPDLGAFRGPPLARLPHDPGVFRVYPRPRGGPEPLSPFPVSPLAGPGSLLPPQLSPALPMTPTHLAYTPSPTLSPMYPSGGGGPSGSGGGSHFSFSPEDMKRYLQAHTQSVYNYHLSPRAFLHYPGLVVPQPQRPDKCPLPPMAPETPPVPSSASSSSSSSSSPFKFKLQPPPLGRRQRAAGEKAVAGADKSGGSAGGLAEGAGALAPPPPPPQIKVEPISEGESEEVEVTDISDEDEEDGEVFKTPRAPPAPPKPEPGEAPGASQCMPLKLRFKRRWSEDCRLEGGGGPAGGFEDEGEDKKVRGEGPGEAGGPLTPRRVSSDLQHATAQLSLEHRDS
In short: as §1

[10] = biological target: T7, ETV3L (Homo sapiens, UniProt Q6ZN32 1-361)
T7 sequence: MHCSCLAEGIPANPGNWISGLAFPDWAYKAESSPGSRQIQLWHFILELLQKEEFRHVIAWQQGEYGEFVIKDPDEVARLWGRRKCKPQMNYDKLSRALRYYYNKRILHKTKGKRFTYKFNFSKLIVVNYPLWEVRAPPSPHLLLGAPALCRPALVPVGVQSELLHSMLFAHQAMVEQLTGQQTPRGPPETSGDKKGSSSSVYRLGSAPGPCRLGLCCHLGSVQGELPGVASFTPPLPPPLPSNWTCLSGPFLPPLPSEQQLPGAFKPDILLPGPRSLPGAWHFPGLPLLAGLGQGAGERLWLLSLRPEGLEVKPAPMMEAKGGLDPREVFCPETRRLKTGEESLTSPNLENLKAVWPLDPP
In short: as §1

[11] = biological target: T8, ETS2 (Homo sapiens, UniProt P15036 1-469)
T8 sequence: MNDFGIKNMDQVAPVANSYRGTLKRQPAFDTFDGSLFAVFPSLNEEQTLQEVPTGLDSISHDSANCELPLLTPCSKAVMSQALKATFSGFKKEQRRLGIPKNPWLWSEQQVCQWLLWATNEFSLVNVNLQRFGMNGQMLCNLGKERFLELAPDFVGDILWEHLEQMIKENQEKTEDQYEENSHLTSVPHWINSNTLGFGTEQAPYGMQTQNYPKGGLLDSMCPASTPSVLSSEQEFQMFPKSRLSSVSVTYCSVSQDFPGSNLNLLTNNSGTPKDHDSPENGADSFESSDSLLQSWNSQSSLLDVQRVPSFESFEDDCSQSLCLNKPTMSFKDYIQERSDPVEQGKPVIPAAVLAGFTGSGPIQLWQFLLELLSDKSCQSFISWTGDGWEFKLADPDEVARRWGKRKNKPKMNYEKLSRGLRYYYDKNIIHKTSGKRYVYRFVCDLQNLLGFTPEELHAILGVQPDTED
In short: as §1

[12] = biological target: T9, SPDEF (Homo sapiens, UniProt O95238 1-335)
T9 sequence: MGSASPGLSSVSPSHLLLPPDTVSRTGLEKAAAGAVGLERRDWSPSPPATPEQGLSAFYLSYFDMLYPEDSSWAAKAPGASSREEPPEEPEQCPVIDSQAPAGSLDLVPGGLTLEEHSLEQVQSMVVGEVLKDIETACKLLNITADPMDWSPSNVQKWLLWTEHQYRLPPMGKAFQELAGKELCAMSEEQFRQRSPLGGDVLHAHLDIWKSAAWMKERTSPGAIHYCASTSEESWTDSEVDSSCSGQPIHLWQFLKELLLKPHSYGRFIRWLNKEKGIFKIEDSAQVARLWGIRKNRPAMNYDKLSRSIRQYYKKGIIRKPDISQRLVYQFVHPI
In short: as §1

[13] = biological target: T10, ETV7 (Homo sapiens, UniProt Q9Y603 1-341)
T10 sequence: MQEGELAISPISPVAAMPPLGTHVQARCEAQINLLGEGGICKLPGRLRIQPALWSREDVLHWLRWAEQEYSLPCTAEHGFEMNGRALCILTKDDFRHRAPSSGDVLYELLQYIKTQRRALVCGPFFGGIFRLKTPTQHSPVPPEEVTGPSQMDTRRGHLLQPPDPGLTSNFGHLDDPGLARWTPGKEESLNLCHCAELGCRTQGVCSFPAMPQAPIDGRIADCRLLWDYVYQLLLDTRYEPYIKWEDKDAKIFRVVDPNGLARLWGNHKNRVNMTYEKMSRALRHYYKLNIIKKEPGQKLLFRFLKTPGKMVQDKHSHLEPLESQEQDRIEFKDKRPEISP
In short: as §1

[14] = biological target: T11, ELF5 (Homo sapiens, UniProt Q9UKW6-2 1-255)
T11 sequence: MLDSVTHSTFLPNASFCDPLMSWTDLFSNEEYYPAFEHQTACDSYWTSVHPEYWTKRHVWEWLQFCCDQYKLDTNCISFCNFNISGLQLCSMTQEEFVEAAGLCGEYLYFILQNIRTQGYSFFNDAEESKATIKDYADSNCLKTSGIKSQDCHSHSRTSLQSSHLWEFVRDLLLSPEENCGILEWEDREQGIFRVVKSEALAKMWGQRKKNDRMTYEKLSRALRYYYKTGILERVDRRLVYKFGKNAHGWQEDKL
In short: as §1

[15] = biological target: T12, ETV3 (Homo sapiens, UniProt P41162-2 1-143)
T12 sequence: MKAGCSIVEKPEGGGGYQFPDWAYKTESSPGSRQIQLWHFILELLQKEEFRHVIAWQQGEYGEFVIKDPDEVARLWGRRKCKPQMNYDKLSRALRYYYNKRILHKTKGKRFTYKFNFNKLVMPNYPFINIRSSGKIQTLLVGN
In short: as §1

[16] = biological target: ETV6 (Homo sapiens, UniProt P41212 1-452)
ETV6, sequence (P41212 whole entry): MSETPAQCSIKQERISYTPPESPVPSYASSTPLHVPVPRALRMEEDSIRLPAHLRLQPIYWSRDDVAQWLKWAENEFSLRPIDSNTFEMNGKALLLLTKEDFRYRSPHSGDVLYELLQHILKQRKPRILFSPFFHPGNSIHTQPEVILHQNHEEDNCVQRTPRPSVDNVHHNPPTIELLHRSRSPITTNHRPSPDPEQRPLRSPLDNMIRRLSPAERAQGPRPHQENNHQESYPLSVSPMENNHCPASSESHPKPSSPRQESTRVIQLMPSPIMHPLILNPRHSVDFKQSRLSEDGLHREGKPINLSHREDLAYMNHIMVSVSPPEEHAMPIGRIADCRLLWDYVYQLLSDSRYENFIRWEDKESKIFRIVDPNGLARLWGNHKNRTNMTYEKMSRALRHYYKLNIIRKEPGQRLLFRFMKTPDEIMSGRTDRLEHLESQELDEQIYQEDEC
In short: as §1

Sequence | binding signal [1] | binding signal [2] | binding signal [3] | binding signal [4] | binding signal [5] | binding signal [6] | binding signal [7] | binding signal [8] | binding signal [9] | binding signal [10] | binding signal [11] | binding signal [12] | binding signal [13] | binding signal [14] | binding signal [15] | binding signal [16]
CGGCAT | 1.09 fold enrichment (6-mer frequency, TF over GST control) | 1.13 fold enrichment (6-mer frequency, TF over GST control) | 1.18 fold enrichment (6-mer frequency, TF over GST control) | 1.06 fold enrichment (6-mer frequency, TF over GST control) | 1.1 fold enrichment (6-mer frequency, TF over GST control) | 1.25 fold enrichment (6-mer frequency, TF over GST control) | 1.02 fold enrichment (6-mer frequency, TF over GST control) | 1.19 fold enrichment (6-mer frequency, TF over GST control) | 1.09 fold enrichment (6-mer frequency, TF over GST control) | 1.23 fold enrichment (6-mer frequency, TF over GST control) | 1.17 fold enrichment (6-mer frequency, TF over GST control) | 1.22 fold enrichment (6-mer frequency, TF over GST control) | 1.07 fold enrichment (6-mer frequency, TF over GST control) | 1.07 fold enrichment (6-mer frequency, TF over GST control) | 1.19 fold enrichment (6-mer frequency, TF over GST control) | 1.21 fold enrichment (6-mer frequency, TF over GST control)
GCACCC | 1.12 fold enrichment (6-mer frequency, TF over GST control) | 1.11 fold enrichment (6-mer frequency, TF over GST control) | 1.3 fold enrichment (6-mer frequency, TF over GST control) | 1.22 fold enrichment (6-mer frequency, TF over GST control) | 1.33 fold enrichment (6-mer frequency, TF over GST control) | 1.28 fold enrichment (6-mer frequency, TF over GST control) | 1.25 fold enrichment (6-mer frequency, TF over GST control) | 1.15 fold enrichment (6-mer frequency, TF over GST control) | 1.21 fold enrichment (6-mer frequency, TF over GST control) | 1.23 fold enrichment (6-mer frequency, TF over GST control) | 1.16 fold enrichment (6-mer frequency, TF over GST control) | 1.17 fold enrichment (6-mer frequency, TF over GST control) | 1.12 fold enrichment (6-mer frequency, TF over GST control) | 1.17 fold enrichment (6-mer frequency, TF over GST control) | 1.24 fold enrichment (6-mer frequency, TF over GST control) | 1.09 fold enrichment (6-mer frequency, TF over GST control)

— paper PMC7862700, “An all-to-all approach to the identification of sequence-specific readers for epigenetic DNA modifications on cytosine”
